The panel holds about 83,000 compounds, 20% with a hit somewhere; the sample as a whole holds those more often.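 Percent growth is the endpoint: 0 to 100 indicates growth inhibition (40 means 60% inhibition), 0 means no net growth, and negative values indicate cell death.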 Unmarked numbers belong to inactive results. Activity calls are given as the source filed them.
These compounds were tested on HCT-15 colon (assay: NCI-60 one-dose screen, 48 h (100 = growth as untreated, 0 = no growth, -100 = all killed)). Conditions: 10 µM unless noted.
Experimental: Growth inhibition of the HCT-15 human tumor cell line is measured as a screen for anti-cancer activity. Cells are grown in 96 well plates and exposed to the test compound for 48 hours. Compounds are tested at a single concentration, which is 10^-5 M for most compounds. The reported endpoint is percent growth (GI% or GIPRCNT), where numbers from 0 - 100% represent growth inhibition, and numbers from -100% - 0 represent cell death. For example, a value of 40 represents 60% growth inhibition. A value of 0 means no net growth occurred over the course of the experiment. A value of -40 indicates 40% of cells at the beginning of the experiment died by the end of the experiment. A value of -100 means all cells are dead at the end of the experiment.
NCI-60 Human Tumor Cell Lines Screen was performed using the standard one-dose NCI protocol, which is described in more detail at https://dtp.cancer.gov/discovery_development/nci-60/default.htm.
Compounds with GIPRCNT values below 10 were considered active. Activity score was based on GIPRCNT using the following formula: […]
Score is 0 for GIPRCNT values of 100 or above, 50 for GIPRCNT values of 0, and 100 for GIPRCNT values of -100.

Row | SMILES | growth
1 | O=C(CCc1nnco1)c1nc2ccc([N+](=O)[O-])cc2[nH]1 | 105%
2 | Cc1cccc(C)c1NCc1nnc(-c2ccc(O)cc2)o1 | 97.7%
3 | Cc1[nH]c(N=Nc2ccccc2)nc1N=Nc1ccccc1 | 22.8%
4 | O=C1C(=O)c2c(nc3ccc(Br)cn23)-c2ccccc21 | -75.7% (active)
5 | Cc1ccc(SC2c3ccc(C)cc3Oc3nc(N)c(C#N)c(N)c32)cc1 (stereo not given) | 30.7%
6 | C=C(C)[C@@H]1CC[C@]2(C(=O)O)CC[C@]3(C)[C@H](CC[C@@H]4[C@@]5(C)C[C@@H](CC#Cc6ccccc6)C(=O)C(C)(C)[C@@H]5CC[C@]43C)[C@@H]12 | 18.8%
7 | O=C(Nc1ccccc1)NS(=O)(=O)c1c[nH]c(=S)[nH]c1=O | 109%
8 | Fc1ccc(N/N=C/c2ccc(-n3cccn3)cc2)cc1 | 83%
9 | Nc1c(C(=O)Nc2cccc3ccccc23)sc2nc3c(cc12)CCCCCC3 | 24.6%
10 | CCCn1c2cc(OCc3cn(-c4ccc(Cl)cc4)nn3)ccc2c2ccnc(C)c21 | 67.6%
11 | Cc1cc(NC(=O)CNc2nc(Oc3ccc(F)cc3)nc(-c3ccc(F)cc3)n2)ccc1Cl | 102%
12 | COc1ccc(Nc2nc(SCC(C)C)nc(-c3ccc(F)cc3)c2C#N)cc1 | 46%
13 | CN1CCN(/C=C2\CC(C(=O)NCc3ccc(Cl)cc3Cl)NC2=O)CC1 (stereo not given) | 108%
14 | COC(=O)/C=C1\SC(=Nc2ccc(C(F)(F)F)cc2)N(CCc2c[nH]c3ccccc23)C1=O | -71.4% (active)
15 | O=C1CC23OC(C(O)c4ccccc4N12)C1C(c2ccccc2)=NOC13 (stereo not given) | 29.7%
16 | C=C1C(=O)O[C@H]2[C@H]1CC/C(COC(=O)/C=C/c1cccnc1)=C\CC[C@@]1(C)O[C@@H]21 | 3.01% (active)
17 | O=C1c2ccccc2C(=O)c2c1oc1c2c(=O)[nH]c2ccccc21 | 44.7%
18 | CCc1n(Cc2ccc3ccccc3c2)c2ccccc2[n+]1Cc1ccc2ccccc2c1 | 101%
19 | N#CC(C#N)=C1NC(c2ccccc2)=C(c2ccccc2)C(c2ccccc2Cl)=C1C#N | 102%
20 | CCOC(=O)c1c(-c2ccc(O)cc2)c(C#N)c2c(C#N)c(N)nn2c1N | 76%

Row | SMILES | growth
21 | COc1ccc(-c2nnc(N3CCN(C(=O)CN4CCN(c5ccc(OC)cc5)CC4)CC3)nc2-c2ccc(OC)cc2)cc1 | -40.9% (active)
22 | CCOc1ccc(C2N(c3cc(OC)c(OC)c(OC)c3)C(=O)C2(F)F)cc1 (stereo not given) | 22.6%
23 | CCCCc1nc(Cl)c(C2CC(c3ccc(Cl)cc3)=NN2c2cc(Cl)cc(Cl)c2)[nH]1 (stereo not given) | 86.5%
24 | N#CC1(C#N)C2=C(CCCC2)NC(c2c(F)cccc2Cl)C1(C#N)C#N (stereo not given) | 66.9%
25 | COc1ccc(NC(=O)c2ccc(Nc3ncnc4[nH]c(C)c(C)c34)cc2)cc1 | 103%
26 | COC(=O)c1cncc(C(=O)Nc2ccc(-n3cnc4ccccc43)cc2)c1 | 100%
27 | NC[C@@H]1CCN(c2cc3c(cc2F)c(=O)n(N)c(=O)n3Cc2ccc(-c3ccccc3)cc2)C1 | 50.1%
28 | COc1cc(-c2csc(NC(=O)Nc3cc(Cl)cc(Cl)c3)n2)cc(OC)c1OC | 14.5%
29 | C#C[C@@]1(O)[C@@H](CO)O[C@@H](n2cc(-c3ccco3)c3c(N)ncnc32)[C@@H]1O | 59.3%
30 | S=c1ssnc1-c1cc2ccccc2o1 | 71.1%
31 | Cn1c2ccccc2c2c(OC(=O)c3ccccc3)c3c(nc21)-c1ccccc1C3 | 105%
32 | COC(=O)c1ccc2c(c1)NC(=O)[C@@H]1CCCN21 | 96.6%
33 | COc1cc2c(cc1OCCCOc1cc3c(cc1OC)C(=O)N1CC(F)(F)C[C@H]1C=N3)N=C[C@@H]1CC(F)(F)CN1C2=O | 94.4%
34 | C#CCN(CCCOc1ccc(Cl)cc1Cl)CCCSC(=O)CCCCCN1/C(=C\C=C2/CCCC(/C=C/C3=[N+](CCCCCC(=O)[O-])c4ccccc4C3(C)C)=C2Cl)C(C)(C)c2ccccc21 | 87.2%
35 | O=C(N/N=C/C[C@@H]1[C@@H](/C=C/[C@@H](O)COc2cccc(Cl)c2)[C@H](O)C[C@@H]1O)c1ccncc1 | 99.3%
36 | COc1ccc2oc(=O)cc(-c3nc4ccc(N)cc4[nH]3)c2c1 | 97.7%
37 | CCn1cc(C(=O)O)c(=O)c2cc(F)c(N3CCN(CC(=O)Nc4ccc(/C(C)=N/OC)cc4)CC3)cc21 | 90.5%
38 | COc1ccc(N(C)c2nc(Cl)nc3ccn(C)c23)cc1 | 12.6%
39 | CC[C@]12C=CCN3CC[C@@]4(c5ccc(OC)cc5N(C)[C@H]4[C@@](O)(C(=O)OC)[C@@H]1OC(=O)CCC(=O)O[C@H]1CC[C@H]4[C@@H]5CC[C@H]6CC(=O)CC[C@]6(C)[C@H]5CC[C@]14C)[C@@H]32 | 15.1%
40 | CN1CCN(C(=O)[C@@]2(C)CC[C@]3(C)CC[C@]4(C)C(=CC[C@@H]5[C@@]6(C)CC[C@H](OC(=O)c7cccnc7)C(C)(C)[C@@H]6CC[C@]54C)[C@@H]3C2)CC1 | -46.9% (active)

Reference: PubChem BioAssay (NCI)
